ATXN2 expr inh: reduces ATXN2 reporter expression in HEK-293 cells; HEK-293 ATXN2-luciferase reporter, luminescence, 24 h; 360,000 tested, 0.72% active; Potency, µM (highest dose often 57 µM), for the others: at the top dose activity change, negative = inhibition, most hits filed as inhibitors; AID 1745845; further: on the % scale 0 is the no-effect control and ±100 the full control effect; nearly all actives have a fitted effect of over 55% in size
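qHTS (up to 57 uM final) was run with 24 h compound exposure of reporter cells at 37 °C. Each well was multiplexed: SteadyGlo luminescence measured ATXN2-luciferase expression after a fluorogenic Gly-Phe-AFC viability readout (25 uM final).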
TGFb inhibitor: TGF-b pathway inhibition; HepG2 CAGA-GFP TGF-b/SMAD3 reporter, GFP fluorescence, 18 h; TGF-beta stimulated, 500 pg/mL final; Potency, µM (series often up to 46.1 µM), for the others: at the highest dose activity, negative = inhibition, hits mostly inhibitors; 410,000 tested, 1.2% active; AID 588855; further: on the % scale 0 is the no-effect control and ±100 the full control effect; nearly all actives have a fitted effect of over 65% in size
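HEPG2 CAGA-GFP reporter cells (1000/well, DMEM with 1% FBS) received compounds, then recombinant TGF-beta at 500 pg/mL final for 18 hours at 37 degrees C. Per-cell GFP summed per well was normalised to unstimulated and stimulated DMSO controls before curve fitting.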
ATXN viability: cell viability loss in ATXN counter-screen. S2 cells (HEK-293 line with an ATXN2-luciferase reporter) viability, CellTiter-Fluor protease fluorescence, 24 h. Potency, µM (titrated, usually from 56.7 µM), usual class: cytotoxic. 400,000 tested, 0.49% active. AID 651635; further: nearly all actives have a fitted effect of over 40% in size
DT40 TDP1 no CPT: qHTS for Inhibitors of human tyrosyl-DNA phosphodiesterase 1 (TDP1): qHTS in cells in absence of CPT; DT40 Tdp1-/- hTDP1 cells, no CPT, ATP luminescence, 48 h; Potency, µM (highest dose often 46.2 µM), without a hit: at the highest dose activity change, negative = growth inhibition, most hits filed as inhibitors; 420,000 tested, 15% active; AID 686978, 2013; further: on the % scale 0 is the no-effect control and ±100 the full control effect; nearly all actives have a fitted effect of over 55% in size
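No-CPT arm: Tdp1-/-;hTDP1 DT40 cells (400/well) plus compounds, incubated ≥48 hr at 37 °C. Readout CellTiter-Glo luminescence.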
TDP1 cell CPT: growth inhibition of DT40 Tdp1-/-;hTDP1 cells with camptothecin (screen for TDP1 inhibitors); chicken DT40 Tdp1-/-;hTDP1 cells + 20 nM CPT, ATP luminescence, 48 h; Potency, µM (titrated, usually from 46.2 µM), inactives show at the top dose activity change, negative = growth inhibition, usual class: inhibitors; 420,000 tested, 12% active; further: on the % scale 0 is the no-effect control and ±100 the full control effect; nearly all actives have a fitted effect of over 55% in size
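Chicken DT40 Tdp1-/- cells stably complemented with human TDP1 were seeded at 400 cells/well in medium containing 20 nM camptothecin, exposed to pin-transferred compounds, and grown at 37 °C for at least 48 hr. Viability was read as ATP luminescence.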
HepG2 tox: HepG2 cytotoxicity, counter-screen for TGF-b inhibitors; Potency, µM (top dose mostly 46.1 µM), for the others: top-dose activity change, negative = cytotoxicity, actives largely listed as cytotoxic; HepG2 CAGA-GFP viability, ATP luminescence, 18 h; 410,000 tested, 0.76% active
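HepG2 CAGA-GFP cells (1000/well, DMEM with 1% FBS) received compound, then TGF-beta at 500 pg/mL final, and were incubated 18 hours at 37 degrees C. Viability was read by CellTiter-Glo luminescence. Media-only wells were set as complete cell-killing and DMSO as no toxicity.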
Active calls of the source: *; i = inactive; u = inconclusive; x = not tested or not shown; [ ] = dose if it differs, or a comment. A selection: hits, their analogues and other compounds. The true share with any hit is near 17%. The call rests on the fitted dose curve; in most records, active means well fitted curve in the direction sought with a large enough effect; inconclusive means small, poorly fitted or top-dose-only effect, or another doubt; inactive means no such curve, though single readings can be large; an effect the other way counts as inactive or inconclusive. Potency means the concentration at half of the fitted maximal effect.

SMILES | ATXN2 expr inh | TGFb inhibitor | ATXN viability | DT40 TDP1 no CPT | TDP1 cell CPT | HepG2 tox
CC(C)C[C@@H](COc1ccccc1)N1CCN(Cc2ccccc2)CCC1=O | 9% | u | i | u | u | -31%
O=C(NCCc1ccc(O)c(O)c1)C1COc2ccccc2O1 (centres undefined) | -4% | 5% | i | u | 13µM* | -7%
CCNC(=S)N/N=C/c1cc(C)n(-c2ccc(Cl)cc2)c1C | 29% | -8% | u | 21µM* | 18µM* | 6%
CC(=O)c1ccc(OC(C)C)c(CSC(=N)N)c1 | -11% | -12% | i | u | 23µM* | -12%
O=C1Nc2ccccc2Oc2cc(Oc3ccc(Cl)cc3)ccc21 | -2% | -12% | i | u | -25% | -25%
COc1ccc(CCCc2nnc(SCC(=O)Nc3ccc(Cl)cc3)o2)cc1 | u | -1% | i | -25% | -14% | 2%
O=C(N/N=C/c1cccc(O)c1)c1cc(-c2ccc3c(c2)OCO3)n[nH]1 | x | -5% | u | 21µM* | 21µM* | -29%
CN(C)c1ccc(C=O)c(Oc2ccccc2)c1 | x | -8% | u | u | -5% | 0%
Cc1ccc(/C([O-])=C(/C(=S)NCc2ccccc2)[n+]2cccc(CO)c2)cc1[N+](=O)[O-] | -4% | 0% | i | -7% | -2% | -5%
CCN(CC)CCNCc1ccc(-c2ccc(Cl)cc2)o1 | -23% | -1% | i | u | u | -32%
COc1ccc(N2CCN(C(=O)c3csc4ccccc34)CC2)cc1 | -18% | -6% | i | u | -21% | -6%
CCCCC1C2C(=O)N(c3ccc(C)cc3)C(=O)C2ON1c1ccccc1 (centres undefined) | x | -2% | i | -2% | 2% | -5%
COc1ccc(OC)c(NC(=O)c2nnn(CC(=O)Nc3ccc(C(C)C)cc3)c2N)c1 | x | u | x | u | -101% | -59%
Cc1ccccc1C(=O)Nc1cccc(C(=O)N/N=C/c2cc(Cl)cc([N+](=O)[O-])c2O)c1 | 22µM* | -18% | i | u | u | -14%
CCCc1nnc(SCc2ccc(OC)cc2)n1N | -6% | 5% | i | 18µM* | 26µM* | 2%
CN(C)c1ccc(/C=C/c2ccnc3cc(Cl)ccc23)cc1 | x | 35% | x | 11µM* | u | -9%
COc1cc(CCC(=O)Nc2ccc(Cl)c(C(F)(F)F)c2)cc(OC)c1OC | -1% | u | i | 8.2µM* | 18µM* | -31%
COc1ccc(OC)c(-c2cc(C(=O)Nc3ccc(C)c(C)c3)no2)c1 | 9% | 63% | i | 18µM* | u | -23%
CC1CC(C)(C)CC2(C1)NC(=O)N(CC(=O)N1CCN(S(=O)(=O)c3cccc(F)c3)CC1)C2=O (centres undefined) | -6% | -5% | i | u | u | -3%
O=C(NCc1ccco1)c1cnn2c1NC(c1ccc(Br)cc1)CC2C(F)(F)F (centres undefined) | -18% | u | i | 4.1µM* | 4.1µM* | 0%
CN1CCN(c2ccc(S(=O)(=O)N3CCCCC3)cc2NC(=O)/C=C/c2ccc(Cl)c([N+](=O)[O-])c2)CC1 | 22µM* | u | u | u | u | -97%
COc1ccc(COC(=O)c2cccc(S(=O)(=O)N3CCN(C(C)=O)CC3)c2)cc1 | -10% | 1% | i | 21µM* | u | -33%

Compound activity deposited in PubChem by National Center for Advancing Translational Sciences (NCATS).
